Measured values taken from ChEMBL document CHEMBL4513216, “Probing the Open Global Health Chemical Diversity Library for Multistage-Active Starting Points for Next-Generation Antimalarials” (ACS Infect Dis, 2020).
About 2,700 (4%) of roughly 68,000 compounds showed an effect of 50% or more. The sample as a whole holds a higher share of strong results than the screen did.

Each compound was assayed on Plasmodium berghei (assay: Screen against P. berghei liver stage (PbLuc), transformed with Luciferase, at 2uM). Conditions: tested at 2 uM.
Assay type: functional, HepG2

SMILES | INHIBITION [%]
O=C(c1ccc(Br)o1)N1CCN(Cc2ccc(F)cc2)CC1 | 10.22
Cc1cc(C)c(CNC(=O)NCCCNc2ccccn2)c(=O)[nH]1 | 34.65
Cc1cccc(C)c1NC(=O)c1cccc(N(C)S(C)(=O)=O)c1C | -11.34
c1ccc(CN2CCCC2Cn2cncn2)nc1 (stereo not drawn) | 23.11
O=S(=O)(c1ccccc1F)N1CCC(Oc2cccnn2)CC1 | 51.31
O=C(c1cnc(-c2ccccn2)s1)N1CCCC(n2cccn2)C1 (stereo not drawn) | 51.94
CNC(=O)CN1CCOCC2(CCCN(Cc3ccc(F)cc3)C2)C1 (stereo not drawn) | 34.24
Cc1ccc(OCC2CCCN(C(=O)CN3CCOCC3)C2)cc1 (stereo not drawn) | 38.67
Cc1ccc(NC2CCCN(C3Cc4ccccc4C3)C2)nn1 (stereo not drawn) | 3.91
O=C(NCC1CCOC1)c1cc(-c2ccc(F)cc2)[nH]n1 (stereo not drawn) | -22.69
Cc1nc(C)n(CC2CCCCN2CCC(=O)Nc2cc(C)on2)n1 (stereo not drawn) | -14.71
Cc1nc(CNC(=O)CCN2CCN(c3ccccc3)CC2)oc1C | -0.39
CN1CCN(CC2(O)CCN(C(=O)CCc3ccccc3F)C2)CC1 (stereo not drawn) | -20.27
CC(C)c1cc(NCC(O)c2ccc(F)cc2)n2nccc2n1 (stereo not drawn) | -25.05
COCc1cc(N(C)CCC(O)c2ccccc2)n2nccc2n1 (stereo not drawn) | 45.87
C[S+]([O-])c1nncn1CC(=O)c1ccc2c(c1)CCO2 (stereo not drawn) | -0.75
CCSC1(CNc2ncc(Br)cn2)CCOCC1 | 13.53
CCN(CC1CCOC1)C(=O)NCc1nnc2n1CCCCC2 (stereo not drawn) | 7.24
Cc1ccc(CN2CCN(c3cncc(N(C)C)n3)CC2=O)cc1C | 27.72
CNc1[nH]nc(N)c1C(=O)Nc1ccc(OC)cc1 | 52.21
O=C(NC1CCC(O)CC1)c1ccc2nc(-c3ccccc3)cn2c1 (stereo not drawn) | 2.17
COCC(NC(=O)NCc1sccc1C)c1ccco1 (stereo not drawn) | -6.4
Cn1ccc(C(=O)NCc2ccc(N3CCOCC3)nc2)cc1=O | 52.17

SMILES | INHIBITION [%]
COc1ccc(C2=CCN(C(=O)C3CCS(=O)(=O)C3)CC2)cc1 (stereo not drawn) | -7.13
CN(Cc1noc(C2CC2)n1)C1CCN(Cc2nc(C3CC3)no2)C1 (stereo not drawn) | 27.89
CN(CCn1cccn1)S(=O)(=O)c1cccc(Cl)c1C#N | -26.2
COc1ncc(NCc2ccc(C#N)cc2)cc1C(N)=O | 63.31
O=C(NCCN1CCOCC1)NCc1ncc(-c2ccccc2)o1 | 24.89
c1cncc(CNc2ccccc2-c2nn[nH]n2)c1 | 27
CC(c1cccnc1)N(C)Cc1ccccn1 (stereo not drawn) | -18.23
Cc1ccc(CN2CCOCC2)cc1NC(=O)c1ccsc1 | 34.25
CN1CCN(Cc2ccc(-c3ccc(-c4ccn[nH]4)cc3)nc2)CC1 | -35.16
Cc1ccc(CN2CCC3(CCCN3S(C)(=O)=O)CC2)s1 | -26.46
CN(C)C(=O)[C@H]1CCS(=O)(=O)[C@@H]2CN(c3ncc(F)cn3)C[C@H]12 | 32.26
Cc1noc(-c2ccnc(Oc3cccc(CN4CCCC4)c3F)c2)n1 | 43.15
Cc1oc(-c2ccsc2)nc1CC(=O)NCC(=O)Nc1cn[nH]c1 | 11.01
CCOc1cc(NC(=O)N(C)Cc2ncnn2C)ccc1C | 31.51
COCCc1noc(CN(C)c2cc(C)ncn2)n1 | 41.63
CCc1cc(NCCCN(C)C2CCCC2)ncn1 | 36.22
O=C1CC[C@H]2CN(Cc3cccnc3)CC[C@H]2N1CCc1c[nH]cn1 | 50.94
Cc1nc(O)c2nnn(C[C@H]3CCCN3C(=O)c3ccccc3C)c2n1 | 83.57
COc1ccc2cnn(CC(=O)NC3CCCC3)c(=O)c2c1OC | 45.14
c1csc(C(CNCc2cccc3c2OCO3)N2CCOCC2)c1 (stereo not drawn) | 42.62
CSc1ccc(CNc2ccccc2CN2CCC(O)CC2)cc1 | 50.03
CC(C)COC1CC2(CCN(Cc3nccn3C)CC2)C1 | 58.93
Cc1nc(N2C[C@@H](CN3CCCCC3)[C@@H](CO)C2)c2sccc2n1 | -38.35

SMILES | INHIBITION [%]
Cc1ncccc1OC1(C(=O)NCCNc2ccccc2)CCNCC1 | -25.28
CCC[C@@H]1CN(c2ncnc3sccc23)C[C@H]1NS(C)(=O)=O | 46.58
Cc1ccc(CN2CCC3(CC2)C(=O)NCCN3CC2CC2)o1 | 8.62
Cc1n[nH]c(C2CN(C(=O)c3cc(C)sc3C)CCO2)n1 (stereo not drawn) | 40.13
CC[C@@H](Cn1ncc2ccccc2c1=O)NC(=O)c1cnccn1 | -10.89
Cc1sc(-n2cnnn2)c(C(=O)NC(C)C)c1C | -21.53
COCC(=O)N1CCC2(CC1)COCCN2Cc1ccc(F)cc1 | -5.65
COc1ccccc1[C@@H]1CN(Cc2c(C)noc2C)C[C@H]1C(=O)O | 68.39
O=C(c1n[nH]c2c1CN(C1CCOCC1)CC2)N1CCCC1 | 30.95
COCC(=O)N1CCC(c2cc3ncccc3c(O)n2)CC1 | 19.89
CCc1cc(CNCc2ccccc2N(C)C2CCN(C)CC2)on1 | -19.27
Cn1ccnc1CCNS(=O)(=O)c1ccc(Br)cc1 | -16.21
CCC1(CO)CCN(C(=O)c2cc(COc3ccccc3F)[nH]n2)CC1 | -64.06
Cc1cnn(CC2CN(Cc3cccc(C(=O)N(C)C)c3)CCO2)c1 (stereo not drawn) | 18.46
COc1cccc(C(=O)N2CCOCC2CN(C)C)c1OC (stereo not drawn) | 31.55
CS(=O)(=O)NCCCn1ccc2ccccc21 | 24.23
Cn1ncnc1CNc1ccccc1C(=O)NC(C)(C)C | -38.42
Cn1c(C(F)(F)F)nn(CCNC(=O)CSCc2ccccc2)c1=O | -30.06
Fc1ccc2c(c1)nc1n2[C@@H](CNCc2nccs2)COC1 | 61.42
CS(=O)(=O)Cc1nc(CN2CCC(C(F)(F)F)CC2)cs1 | 62.51
c1csc(N2CCN(c3ncnc4sccc34)CC2)n1 | 16.93
CCc1nnsc1C(=O)NC1CCN(CCOc2ccc(Br)cc2)CC1 | 62.51
